# High-throughput results (PubChem BioAssay)
# A selection: hits, their analogues and other compounds. The true share with any hit is near 19%.
# DT40 TDP1 CPT – DT40-hTDP1 cell growth loss with CPT; chicken DT40 Tdp1-/-;hTDP1 cells + 20 nM CPT, ATP luminescence, 48 h; Potency, µM (highest dose often 46.2 µM), for inactives: top-dose activity change, negative = growth inhibition, most hits filed as inhibitors; hit rate 12% among 420,000; note: potency is the fitted concentration of half-maximal effect; nearly all actives have a fitted effect of over 55% in size
#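 Chicken DT40 Tdp1-/- cells stably complemented with human TDP1 were seeded at 400 cells/well in medium containing 20 nM camptothecin, exposed to pin-transferred compounds, and grown at 37 °C for at least 48 hr. Viability was read as ATP luminescence.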
# IL-1B inflam inh – inhibitors of inflammasome signaling (IL-1 beta secretion). THP-1 LPS/ATP IL-1B secretion, AlphaLISA, 16 h; hits give low values. activity change, % at 57.5 µM. hit rate 4.7% among 360,000. AID 743279; in the data active = activity change below about -50%; inconclusive = mostly about -30% to -49%
#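 Secreted IL-1B measured by AlphaLISA bead assay after 16 h compound exposure of THP-1 cells; compounds (final up to 57.5 uM) added 1 h before LPS (250 ng/mL) and ATP (1.25 mM) stimulation; lower signal means less secretion.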
# HT1080 IDH1KD tx – HT-1080 IDH1 knockdown cell toxicity (counter line); HT-1080 IDH1 knockdown viability, ATP luminescence, 48 h; Potency, µM (doses to about 46.1 µM), for the others: at the top dose activity, negative = toxicity, most hits filed as cytotoxic; hit rate 2% among 360,000;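 note: potency is the fitted concentration of half-maximal effect; 0% = DMSO wells and -100% = cell-free medium wells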
#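 IDH1KD HT-1080 cells, 750/well, RPMI + 5% FBS; compound pinned after 2 h settling; 48 h, 37 °C; CellTiter-Glo luminescence; % activity normalised to DMSO and no-cell wells; curves fitted, classed by r2 and efficacy.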
# HT1080NT lethal – kills 2HG-producing HT-1080-NT fibrosarcoma cells; hit rate 1.6% among 360,000; AID 686970; Potency, µM (doses to about 46.1 µM), for the others: at the highest dose activity, negative = less viability, hits mostly cytotoxic; HT-1080-NT fibrosarcoma viability, CellTiter-Glo ATP luminescence, 48 h;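 note: NT is the 2HG producing partner of a matched IDH1 knockdown line; potency is the fitted concentration of half-maximal effect; 0% = DMSO-treated cells and -100% = media-only wells without cells; nearly all actives have a fitted effect of over 55% in size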
#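 Viability of the 2HG-overproducing fibrosarcoma line after 48 hours of compound exposure at 37 degrees C was determined by luminescence with CellTiter-Glo, and concentration-effect curves were then fitted and categorized.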
# DT40 TDP1 no CPT – qHTS for Inhibitors of human tyrosyl-DNA phosphodiesterase 1 (TDP1): qHTS in cells in absence of CPT. Potency, µM (top dose mostly 46.2 µM), without a hit: top-dose activity change, negative = growth inhibition, hits mostly inhibitors. DT40 Tdp1-/- hTDP1 cells, no CPT, ATP luminescence, 48 h. hit rate 15% among 420,000. AID 686978, 2013; note: potency is the fitted concentration of half-maximal effect; nearly all actives have a fitted effect of over 55% in size
#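 DT40 Tdp1-/-;hTDP1 cells, no CPT (DMSO vehicle only), 400 cells/well; compounds pin-transferred; ≥48 hr, 37 °C; CellTiter-Glo 30 min RT dark, luminescence read.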
# * marks the source's active call; other numbers are inactive results; ? = inconclusive; nt = no result shown; [ ] = another dose, or the depositor's remark. Unless noted, calls come from the whole dose curve; as a rule, active = well fitted curve in the direction sought with a large enough effect; inconclusive = small, poorly fitted or top-dose-only effect, or another doubt; inactive = no such curve, though single readings can be large; an effect the other way counts as inactive or inconclusive. Unless noted, % is set by controls: 0 for no effect and ±100 for the full control effect.
SMILES,DT40 TDP1 CPT,IL-1B inflam inh,HT1080 IDH1KD tx,HT1080NT lethal,DT40 TDP1 no CPT
CCOC(=O)C1CCN(c2ccc(C(N)=O)cc2[N+](=O)[O-])CC1,-27.6%,-22.3,-0.8%,-0.4%,?
CCOC(=O)N1CCc2c(sc3c2c(=O)n(Cc2ccccc2)c(=O)n3CC(=O)NCCOC)C1,-24.2%,9.9,-1.1%,9.2%,24.3%
Cc1cccc(NC(=O)/C(=C\c2ccc([N+](=O)[O-])o2)NC(=O)c2ccc(Cl)cc2)c1,?,?,-6.3%,-14.7%,?
COC(=O)C(NC(=O)C(C)NC(=O)OCc1ccccc1)C(C)C (centres undefined),-3.3%,-3.3,5.4%,11.4%,-16.8%
Cc1cccnc1NC(=S)NCCc1ccccc1,?,-20.8,-2.5%,-11.2%,20.6µM*
O=C(Nc1ccc(O)cc1)c1ccc(NC(=O)c2cccs2)cc1,?,-28.2,23.1µM*,9.2µM*,?
CCCn1c(N)c(C(=O)CSc2nc(N)cc(=O)[nH]2)c(=O)n(C)c1=O,-27.3%,11.8,0.8%,-1.4%,-0.2%
Cc1onc(-c2c(F)cccc2Cl)c1C(=O)Nc1nnc(C2CC2)s1,?,12.9,-16.6%,-14.0%,?
Cc1ccccc1-n1c(=O)n(Cc2ccccc2)c(=O)c2[nH]cnc21,0.3%,22.4,-3.5%,-2.3%,-4.7%
COc1cccc(N2CCN(c3ncnc4onc(-c5ccc(Cl)cc5)c34)CC2)c1,?,nt,nt,nt,16.4µM*
CCc1nc(SCC(=O)Nc2ccc(N(C)C)cc2)c2ccccc2n1,?,?,-12.4%,-2.0%,14.6µM*
Cc1cc(Br)cn2c(Cc3ccccc3)c(-c3ccc(C#N)cc3)nc12,18.4µM*,-2.9,-22.3%,-28.4%,?
COc1ccc(N2CCN(C(c3cccs3)c3nnnn3C3CCCC3)CC2)cc1 (centres undefined),20.6µM*,-13.7,-4.6%,6.2%,16.4µM*
Cc1ccc(C)c(NC(=O)C(=O)NCC(c2cccnc2)N2CCN(c3ccc(F)cc3)CC2)c1 (centres undefined),4.61µM*,nt,nt,nt,4.61µM*
CCN(CC(=O)Nc1ccc2c(c1)OCCO2)c1nc(-c2cccnc2)nc2ccccc12,?,-29.6,-13.8%,-1.3%,23.1µM*
Cc1ccsc1CCN1C(=O)N(c2ccccc2)C(=O)C1CC(=O)Nc1ccc(Cl)cc1 (centres undefined),25.9µM*,nt,nt,nt,?
Cn1cc(CCNC(=O)c2ccc3nc(Cc4ccccc4F)oc3c2)cn1,?,-17.7,-8.2%,3.0%,-24.2%
CCOC(=O)Nc1cc(OC)cc2ccc(C)nc12,6.7%,-22.2,2.4%,10.4%,?
CCOc1ccc(CNCc2ccc(C(=O)O)cc2)cc1OC,-0.3%,1.3,16.8%,22.3%,0.3%
CCOC(=O)c1cnc2c(C)cccc2c1NCCc1ccc(OC)c(OC)c1,16.4µM*,-5.9,?,-27.8%,23.1µM*
O=C(c1ccco1)[C@@H]1[C@@H]2C(=O)N(c3ccc(F)cc3)C(=O)[C@@H]2[C@H]2C=Cc3ccccc3N21,6.51µM*,-18.4,-14.5%,-14.7%,18.4µM*
Cc1nn(-c2ccccc2)c2c1N(CC(=O)NCc1ccc(N(C)C)cc1)C(=O)CS2,?,nt,nt,nt,18.4µM*
O=C(NCc1ccc(F)cc1)C(=O)NCC1OCCN1S(=O)(=O)c1cc(F)ccc1F (centres undefined),-18.2%,-12.5,4.7%,7.8%,-8.0%
N#CC1=C(N)SC(N)=C(C#N)C1c1cccc(O)c1,23.1µM*,10.1,0.0%,-12.8%,?
NS(=O)(=O)c1ccc(CCNS(=O)(=O)c2cccc3nsnc23)cc1,27.9%,16.1,0.9%,0.3%,0.7%
COc1cc(OC)c(N(C)C(=O)c2sc3nc4n(c(=O)c3c2C)CCCC4)cc1Cl,?,nt,nt,nt,16.4µM*
CCCN(CCC)S(=O)(=O)c1ccc(C(=O)N2CCCc3ccccc32)cc1,?,-13.3,2.7%,3.6%,?
Clc1cccc(-c2nc(-c3ccccn3)no2)c1,-20.7%,13.3,?,?,?
